Data: publication PMC5540273 (PLoS ONE, 2017)

Columns and labels:
Conditions in all cases: concentration: 1 μM, replicates: in singlicate; n = 1
ERK1 = system: T1, ERK1
T1 construct: gene MAPK3

ERK2 = system: T2, ERK2
T2 construct: gene MAPK1

ERK3 = system: T3, ERK3
T3 construct: gene MAPK6

ERK4 = system: T4, ERK4
T4 construct: gene MAPK4

ERK5 = system: T5, ERK5
T5 construct: gene MAPK7

ERK8 = system: T6, ERK8
T6 construct: gene MAPK15

ERN1 = system: ERN1
FAK = system: T7, FAK
T7 construct: gene PTK2

FER = system: FER
FES = system: FES
FGFR1 = system: FGFR1
FGFR2 = system: FGFR2
FGFR3 = system: FGFR3
FGFR4 = system: FGFR4
FGR = system: FGR
FLT1 = system: FLT1
FLT3-autoinhibited = system: FLT3-autoinhibited
FLT3 = system: FLT3
FLT4 = system: FLT4
FRK = system: FRK
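Note: KINOMEscan kinase panel screen.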

Compound | %Inh (ERK1) [%] | %Inh (ERK2) [%] | %Inh (ERK3) [%] | %Inh (ERK4) [%] | %Inh (ERK5) [%] | %Inh (ERK8) [%] | %Inh (ERN1) [%] | %Inh (FAK) [%] | %Inh (FER) [%] | %Inh (FES) [%] | %Inh (FGFR1) [%] | %Inh (FGFR2) [%] | %Inh (FGFR3) [%] | %Inh (FGFR4) [%] | %Inh (FGR) [%] | %Inh (FLT1) [%] | %Inh (FLT3-autoinhibited) [%] | %Inh (FLT3) [%] | %Inh (FLT4) [%] | %Inh (FRK) [%]
Cc1ccc(O)cc1Nc1ccnc2cc(-c3ccc(CN4CCCCC4)o3)ccc12 [GW557777] | 0 | 0 | 0 | 8 | 20 | 0 | 23 | 0 | 11 | 7 | 25 | 21 | 0 | 2 | 100 | 89 | 8 | 43 | 68 | 99.9
Cn1cc(-c2cnc(N)c3c(-c4ccc5c(c4)CCN5C(=O)Cc4ccccc4)csc23)cn1 [GSK2593074] | 0 | 0 | 0 | 0 | 15 | 11 | 28 | 7 | 10 | 14 | 28 | 40 | 49 | 0 | 75 | 79 | 0 | 99 | 31 | 38
Cn1cc(-c2ccc3c(c2)CCN3C(=O)Cc2cc(F)cc(F)c2F)c2c(N)ncnc21 [GSK2634140] | 9 | 9 | 0 | 0 | 0 | 0 | 11 | 5 | 39 | 0 | 0 | 0 | 0 | 0 | 48 | 59 | 0 | 31 | 14 | 10
CC(=O)Nc1cn2nc(Oc3cccc(NC(=O)c4cccc(C(F)(F)F)c4)c3)ccc2n1 | 0 | 0 | 0 | 0 | 0 | 19 | 0 | 13 | 3 | 0 | 0 | 91.4 | 53 | 50 | 93.1 | 98.5 | 0 | 97.4 | 100 | 99.9
COc1ccc(C2=C(Nc3cccc(O)c3)C(=O)NC2=O)cc1 [SB-390766] | 0 | 0 | 6 | 22 | 100 | 15 | 20 | 98.1 | 0 | 0 | 0 | 0 | 0 | 27 | 0 | 5 | 0 | 0 | 35 | 11
Cl.N#CCc1ccc(Nc2nccc(Nc3ccc(Oc4ccccc4)cc3)n2)cc1 [GW639905] | 0 | 0 | 0 | 0 | 0 | 35 | 10 | 0 | 0 | 0 | 11 | 8 | 13 | 0 | 90.2 | 43 | 23 | 94.5 | 12 | 39
CCNc1nccc(-c2c(-c3ccc(F)cc3)ncn2C2CCN(C)CC2)n1 | 0 | 0 | 0 | 0 | 0 | 4 | 100 | 0 | 0 | 0 | 0 | 6 | 0 | 0 | 0 | 18 | 0 | 24 | 6 | 0
COc1ccc(C)c(Nc2ccnc(Nc3ccc(-c4cnc[nH]4)cc3)n2)c1.Cl [GW784041] | 0 | 9 | 16 | 0 | 0 | 4 | 0 | 0 | 2 | 2 | 23 | 4 | 48 | 100 | 86 | 14 | 0 | 15 | 10 | 69
O=C(Nc1n[nH]c2cc(-c3cccs3)ccc12)C1CC1 [SB-731284] | 0 | 0 | 0 | 0 | 0 | 85 | 29 | 0 | 0 | 0 | 18 | 0 | 0 | 0 | 0 | 0 | 65 | 59 | 18 | 0
COc1cccc(CC(=O)N2CCc3cc(-c4cn(C)c5ncnc(N)c45)ccc32)c1 [GSK2608899] | 6 | 13 | 0 | 12 | 0 | 17 | 19 | 8 | 17 | 0 | 22 | 0 | 0 | 0 | 15 | 59 | 0 | 66 | 0 | 0
